Measurements reported in PubChem BioAssay.

Experiment: MM1S cell viability effects, profiling panel, calcein-AM fluorescence, 48 h, basal (AID 1165);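 further: viability of MM1S multiple myeloma cells under basal unstimulated conditions; test concentration not given here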
Conditions: higher = more signal

Which z-score does the source give for `[N-]=[N+]=NCc1ccccc1[C@H]1OC(c2ccc(OCCCO)cc2)=N[C@@]1(Cc1ccccc1N=[N+]=[N-])C(=O)O` here?
Its z-score is -0.934.

With `C=CCN1C(=O)[C@]2(O[C@H](CCO)[C@@H]([Si](C)(C)c3ccc(OC)cc3)[C@@H]2C)c2cc(N3C(=O)c4ccccc4Oc4ccccc43)ccc21` as the molecule, how does the z-score read?
Its z-score is -2.73.

With `CCOC(=O)C[C@H]1[C@H](OC(=O)c2ccc(-c3ccccc3)cc2)[C@@H](NC(=O)C2CCCCC2)c2cc(OCCCO)ccc2N1C(=O)Cc1ccc(OC)cc1` as the molecule, how does the z-score read?
Its z-score is -0.581.

With `C=CCNC(=O)[C@@H]1[C@H]2C(=O)O[C@H](c3ccccc3)[C@H](c3ccccc3)N2[C@H](c2ccc(OCCO)cc2)[C@@]12C(=O)Nc1ccc(C#CCNC(N)=O)cc12` as the molecule, how does the z-score read?
Its z-score is 0.0041.

For `CC(C)Cc1ccc(CN2CC[C@@H](NC(=O)c3ccccc3)C2)cc1`, which z-score is on record?
Its z-score is -3.15.

Which z-score does the source give for `CC(=O)NCCCC[C@@H]1NC(=O)[C@H]2C[C@@H](C(=O)NCCCCCN)[C@@H](c3ccc(O)cc3)N2C1=O` here?
Its z-score is -0.0917.

With `CCCNC(=O)[C@@]1(Sc2ccc(C)cc2)CC(=O)N(Cc2cc(C(F)(F)F)cc(C(F)(F)F)c2)[C@@H]1c1ccc(CO)cc1` as the molecule, how does the z-score read?
The z-score was -0.254.

Which z-score does the source give for `Cc1ccc(S[C@]2(C(=O)NCc3ccccc3)CC(=O)N(Cc3ccccc3C(F)(F)F)[C@@H]2c2ccc(CO)cc2I)cc1` here?
Its z-score is -2.39.

For `CCc1cccc(NC(=O)O[C@H]2[C@H](OC(=O)Nc3ccccc3-c3ccccc3)[C@H](OC(=O)Nc3ccccc3-c3ccccc3)[C@@H](OC)O[C@@H]2CO)c1`, which z-score is on record?
Its z-score is -1.62.

For `Cc1ccc(S[C@]2(C(=O)NCC(C)C)CC(=O)N(C(C)C)[C@@H]2c2ccc(CO)cc2I)cc1`, which z-score is on record?
Its z-score is -2.41.
